Source: the antibiotic and cytotoxicity screens of Wong et al. (2023)
Screen size: about 39,000 compounds; about 1,500 (3.8%) were called active. The entries come from a sample that favours actives as a whole.

The molecules below were run on HSkMC (human skeletal muscle cells) (assay: cytotoxicity call (relative viability < 0.9)). Settings: 10 µM.

| Structure (SMILES) | cytotoxicity call |
| --- | --- |
| [N-]=[N+]=NCc1ccccc1C[C@]1(C(=O)N2CCCCC2)N=C(c2ccc(OCCCO)cc2)O[C@H]1c1ccccc1N=[N+]=[N-] | inactive |
| CO[C@H]1[C@H](O)[C@@H](O[C@H]2[C@@H](C)O[C@@H](O[C@H]3[C@H](C)O[C@H](O[C@H]4CC[C@@]5(C)[C@@H](CC[C@@]6(O)[C@@H]5C[C@@H](O)[C@]5(C)[C@]6(O)CC[C@@]5(O)[C@@H](C)O)C4)C[C@@H]3OC)C[C@H]2OC)O[C@@H](C)[C@H]1O | inactive |
| NCCO.NCCO.O[AsH]O[AsH]O (centres undefined) | inactive |
| Cc1nc([N+](=O)[O-])c(N2CCNCC2)[nH]1 | inactive |
| CC12CCC3C(CCC4CC(O)CCC43C)C1CCC2O (centres undefined) | inactive |
| CCOc1ccc(CN)cn1 | inactive |
| C[C@@H]1CC[C@@]2(OC1)O[C@H]1[C@@H](O)[C@H]3[C@H]4CC[C@H]5C[C@H](O[C@@H]6O[C@H](CO)[C@H](O[C@@H]7O[C@H](CO)[C@@H](O)[C@H](O[C@@H]8OC[C@@H](O)[C@H](O)[C@H]8O)[C@H]7O[C@@H]7O[C@H](CO)[C@H](O)[C@H](O[C@@H]8O[C@H](CO)[C@@H](O)[C@H](O)[C@H]8O)[C@H]7O)[C@H](O)[C@H]6O)[C@H](O)C[C@]5(C)[C@@H]4CC[C@]3(C)[C@H]1[C@@H]2C | inactive |
| Cc1cccc2[nH]c(CCN)nc12 | inactive |
| Cc1ccc(C2(CN)CCCCC2)cc1 | inactive |
| CN1C(=O)NC(=O)/C(=C\C=C\c2ccco2)C1=O | inactive |
| NC1CC1c1ccccc1.O=S(=O)(O)O (centres undefined) | inactive |
| CCCCOC(=O)C1=CC(=O)CC(C)(C)O1 | inactive |
| CC(C)C[C@@H]1C(=O)N2CCC[C@@H]2[C@]2(O)O[C@@](NC(=O)[C@@H]3C=C4c5cccc6[nH]cc(c56)C[C@@H]4N(C)C3)(C(C)C)C(=O)N12 | inactive |
| C1COC2(CCOCC2)CN1 | inactive |
| COc1c(C[C@@H](C)O)c2c3c(C[C@@H](C)O)c(OC)c(=O)c4c(O)cc5c(c6c(cc(O)c(c1=O)c62)OCO5)c43 | active |
| CC1=C2CC3C(CC=C4CC(O)CCC43C)C2CCC12OC1CC(C)CNC1C2C (centres undefined) | inactive |
| COc1ccc(OC(=O)N(C)C[C@H]2OCc3ccccc3-c3c(n(C)c4ccccc34)C(=O)N([C@H](C)CO)C[C@@H]2C)cc1 | inactive |
| CCC1(C2OC(C3OC(O)(CO)C(C)CC3C)CC2C)CCC(C2(C)CCC3(CC(O)C(C)C(C(C)C(OC)C(C)C(=O)[O-])O3)O2)O1.[Na+] (centres undefined) | inactive |
| CN1CC[C@]2(CCCO2)C1 | inactive |
| CO[C@H]1[C@@H](O)C[C@@H](O[C@H]2[C@@H](O)C[C@@H](O[C@H]3[C@@H](O)C[C@@H](O[C@H]4CC[C@@]5(C)[C@@H](CC[C@H]6[C@@H]5C[C@@H](O)[C@@]5(C)[C@H](C7=CC(=O)OC7)CC[C@@]65O)C4)O[C@@H]3C)O[C@@H]2C)O[C@@H]1C | active |
| CC[C@@H](C)C(=O)O[C@H]1[C@H](O)[C@H]2[C@@H](CN3C[C@@H](C)CC[C@@H]3[C@@]2(C)O)[C@H]2C[C@]34O[C@]5(O)[C@@H](OC(=O)[C@@](C)(O)[C@@H](C)O)CC[C@@]3(C)[C@@H]5[C@@H](OC(C)=O)[C@@H](OC(C)=O)[C@@H]4[C@@]21O | inactive |
| N[C@]1(C(=O)O)CC[C@@H](C(=O)O)C1 | inactive |

| Structure (SMILES) | cytotoxicity call |
| --- | --- |
| CN(C)c1ccc(CCN)cc1 | inactive |
| Cc1ccc2[nH]cc(C[C@@H](C)N)c2c1 | inactive |
| CN[C@@H](C)Cc1cnccn1 | inactive |
| CC(=O)[C@]12[C@@H]3CC=C[C@H]1N2CC3 (some centres undefined) | inactive |
| C[C@]12CCC(=O)C[C@@H]1CC[C@@H]1[C@@H]2CC[C@]2(C)C(=O)CC[C@@H]12 [5alpha-ANDROSTAN-3,17-DIONE ] | inactive |
| O=C(O)C[C@@H]1CC[C@H]2NC[C@@H](O)COC[C@@H]2O1 | inactive |
| C=CCC1(O)CCC2C3CCC4=CCCCC4C3CCC21C (centres undefined) | active |
| C=C(C)[C@@H]1CCC(C)=C[C@H]1c1c(O)cc(CCCCC)cc1O | active |
| CN(C)C(=O)[C@@]1(Cc2ccccc2CN=[N+]=[N-])N=C(c2ccc(OCCCO)cc2)O[C@H]1c1ccccc1N=[N+]=[N-] | inactive |
| Nc1c[n+](CCc2ccccc2)no1 | inactive |
| NC(=O)CN1CC[C@@H](NC(=O)[C@@H]2CCCN2)C1=O | inactive |
| CC(=CCn1c[n+](C)c2c(N)ncnc21)CCC1(C)C(C)CCC2(C)C(C)=CCCC21.[Cl-] (centres undefined) | inactive |
| Cc1scc(CCN)c1C | inactive |
| N[C@@H](Cc1ccc(O)cc1)C(=O)NCC(=O)NCC(=O)O | inactive |
| Cn1cc([C@@H](O)c2ccccc2)[n+](C)c1 | inactive |
| Cn1ccnc1CN1CCC[C@]2(CCNC2=O)C1 | inactive |
| CC(=O)OC1CCC2(C)C(CCC3C2CCC2(C)C(C4=CC(=O)OC4)C(OC(C)=O)CC32O)C1 (centres undefined) | active |
| C[N+](C)(C)CCCl | inactive |
| CO[C@@H]1C[C@@H](C[C@H]2CC[C@H](C)[C@H]([C@@H](C)C(=O)O)O2)O[C@]2(O[C@](C)([C@H]3CC[C@@](C)([C@H]4O[C@@H]([C@H]5O[C@@](O)(CO)[C@H](C)C[C@@H]5C)C[C@@H]4C)O3)C[C@H]2C)[C@@H]1C | active |
| C[C@]12CC[C@](C)(O1)[C@H](C(=O)O)[C@@H]2C(=O)O | inactive |
| CCN1C[C@@]2(C)CC[C@H](OC)C34[C@@H]2[C@H](O)[C@]2(OCO[C@@]25C[C@H](OC)[C@H]2C[C@]3(O)[C@@H]5[C@H]2O)[C@@H]14 | inactive |
| C=C(C)C1Cc2c(ccc3c2OC2COc4cc(OC)c(OC)cc4C2C3=O)O1 (centres undefined) | inactive |

| Structure (SMILES) | cytotoxicity call |
| --- | --- |
| C=C(C)C1C2OC(=O)C1C1(O)CC3OC34C(=O)OC2C14C (centres undefined) | inactive |
| COc1cc2c3cc1Oc1c(OC)c(OC)cc4c1C(Cc1cccc(c1)Oc1ccc(c(O)c1)CC3N(C)CC2)N(C)CC4.Cl.Cl (centres undefined) | inactive |
| C[C@@H]1CC[C@@]2(OC1)O[C@H]1C[C@H]3[C@@H]4CC=C5C[C@@H](O[C@@H]6O[C@H](CO)[C@@H](O[C@@H]7O[C@@H](C)[C@H](O)[C@@H](O)[C@H]7O)[C@H](O)[C@H]6O[C@@H]6O[C@@H](C)[C@H](O)[C@@H](O)[C@H]6O)CC[C@]5(C)[C@H]4CC[C@]3(C)[C@H]1[C@@H]2C | active |
| NCCN1CCN(c2ccc(F)cc2)CC1 | inactive |
| O=c1[nH]c2ccccc2n1C1CCN(CCCC(c2ccc(F)cc2)c2ccc(F)cc2)CC1 | active |
| CN1[C@@H](CO)[C@@H]2c3ccccc3NC[C@@H]21 | inactive |
| CC(=O)OC1CC(OC(C)=O)C2(C)C(CC(OC(C)=O)C3(C)C2CCC2(C)C(c4ccoc4)C(=O)C4OC423)C1(C)C (centres undefined) | inactive |
| CC(=O)O[C@@]12CO[C@@H]1C[C@H](O)[C@@]1(C)C(=O)[C@H](O)C3=C(C)[C@@H](OC(=O)[C@H](O)[C@@H](NC(=O)c4ccccc4)c4ccccc4)C[C@](O)([C@@H](OC(=O)c4ccccc4)[C@H]21)C3(C)C | inactive |
| Cc1ccc(OC(=O)N(C)C[C@H]2OCc3ccccc3-c3c(n(C)c4ccccc34)C(=O)N([C@@H](C)CO)C[C@@H]2C)cc1 | inactive |
| CCO[C@H]1[C@H]2CC[C@@H]1NC2 | inactive |
| CC1=C(O)C(=O)C=C2C1=CC=C1C2(C)CCC2(C)C3CC(C)(C(=O)O)CCC3(C)CCC12C (centres undefined) | active |
| COc1c2c(cc3c1OCO3)CC[N+](C)=C2.[Cl-] | inactive |
| C[C@@H]1CN([C@H](C)CO)C(=O)c2c(c3ccccc3n2C)-c2ccccc2CO[C@@H]1CN(C)C(=O)Oc1ccccc1 | inactive |
| COCCCNC(=O)[C@@]1(Cc2ccccc2CN=[N+]=[N-])N=C(c2ccc(OCCCO)cc2)O[C@H]1c1ccccc1CN=[N+]=[N-] | inactive |
| Cc1ccc(OC(=O)N(C)C[C@H]2OCc3ccccc3-c3c(n(C)c4ccccc34)C(=O)N([C@H](C)CO)C[C@@H]2C)cc1 | active |
| CCN(C)C(=O)Oc1cccc(C(C)N(C)C)c1.O=C(O)C(O)C(O)C(=O)O (centres undefined) | inactive |
| CC(C)n1cnnc1CCN | inactive |
| CC(C)=CCC[C@]1(C)C=Cc2c(O)c3c(c(CC=C(C)C)c2O1)O[C@]12[C@H](C[C@@H]4C[C@H]1C(C)(C)O[C@]2(C/C=C(/C)C(=O)O)[C@@H]4O)C3=O | inactive |
| CCn1nc(-c2cccnc2)nc2c(=O)n(C)c(=O)nc1-2 | active |
| C=C(C)[C@@H]1[C@H]2OC(=O)[C@H]1[C@]1(O)C[C@H]3O[C@]34C(=O)O[C@H]2[C@]14C | inactive |
